Source: PubChem BioAssay (National Center for Advancing Translational Sciences (NCATS))
Most compounds without a hit are left out; they make up all but 2.6% or so of the library.
CCT modulator: modulators of cytosolic chaperonin (CCT/TRiC) activity; hit rate 0.3% among 360,000; purified chaperonin ATPase assay, HTRF ADP detection, 30 min; activity change, % (concentration not given with the values), hits read low; in the data active = activity change below about -30%; also: % is scaled to controls: 0 for no effect and ±100 for the full control effect
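Enzyme 40 or 20 nM (batch-dependent) in Tris pH 7.4/KCl/MgCl2/DTT; cpd 76 uM single point; ATP 10 uM; 30 min 37 °C; Transcreener ADP HTRF detection, 30 min RT; ratio 665/615.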
TCR activator: activates T cell receptor signaling | 330,000 tested, under 10 active | primary human leukocytes, anti-CD3, IL-2 HTRF, 48 h | Potency, µM (titrated, usually from 9.22 µM), without a hit: top-dose activation of IL-2 secretion, usual class: activators; also: % of control where 0% means no effect
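Compounds are tested in HTS on primary human leukocytes co-incubated with a-CD3 beads for 48 hr. IL-2 output is measured by time-resolved FRET.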
AT treatment: potential ataxia-telangiectasia treatments restoring KAP-1 phosphorylation; F2112 A-T fibroblasts, KAP-1 phosphorylation AlphaLISA; neocarzinostatin DNA damage 30 min before lysis; Potency, µM (highest dose often 57.5 µM), without a hit: top-dose activation, hits mostly activators; hit rate 0.19% among 320,000; AID 485349; also: potency is read from the fitted curve at half-maximal effect; % of control where 0% means no effect; nearly all actives have a fitted effect of over 45% in size
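ATM-like activity read as KAP-1 phosphorylation via AlphaLISA donor/acceptor antibody pairs after lysis and 6 hr at 25C. Cells were ATM-null patient fibroblasts (F2112, hTERT), dosed 60 min, then exposed to the DSB inducer NCS for 30 min.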
Nrf2 block: inhibitors of Nrf2 signaling; A549 ARE-Fluc reporter, luciferase luminescence, 18-24 h; hit rate 2.1% among 360,000; Potency, µM (highest dose often 46 µM), inactives show at the highest dose activity change, negative = inhibition, usual class: inhibitors; also: potency is read from the fitted curve at half-maximal effect; % is scaled to controls: 0 for no effect and ±100 for the full control effect; nearly all actives have a fitted effect of over 60% in size
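In this cell-based qHTS, ARE-driven firefly luciferase in A549 cells reports Nrf2 activity; the luminescent signal after BugLite lysis is the measured value, with a prior CellTiter-Fluor read for cell health.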
A549 tox: counter-screen for Nrf2 inhibitors: cytotoxicity in A549 cells; A549 ARE-Fluc cells, CellTiter-Fluor viability, 18-24 h; Potency, µM (top dose mostly 46 µM), for the others: top-dose activity change, negative = cytotoxicity, usual class: inhibitors; hit rate 0.16% among 390,000; AID 504648; also: potency is read from the fitted curve at half-maximal effect; % is scaled to controls: 0 for no effect and ±100 for the full control effect
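A549 ARE-Fluc cells in 5% FBS OPTI-MEM, 5000 cells/well, rested 2 h then exposed to compounds in concentration-response for 18-24 h at 37 °C. Viability by CellTiter-Fluor fluorescence (Ex 405/Em 525) after 30 min; luciferase luminescence (BugLite, 15 min, RT) read afterwards.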
Nrf2 ARE act: activators of Nrf2 (ARE) signaling; Potency, µM (top dose mostly 46.1 µM), without a hit: at the top dose activation, hits mostly activators; AREc32 ARE-luciferase reporter (MCF7-derived line), luminescence, 24 h; AID 624171; hit rate 0.31% among 410,000; also: potency is read from the fitted curve at half-maximal effect; % of control where 0% means no effect; nearly all actives have a fitted effect of over 65% in size
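Luminescent ARE reporter assay in AREc32_Fluc cells: overnight plating at 37 deg C, 24 hr compound incubation, Steady-Glo added, 30 min RT before reading.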
* marks the source's active call; other numbers are inactive results; ? = inconclusive; / = not tested or not shown; [ ] = remark or other dose. Unless noted, calls follow the shape of the dose curve; as a rule, active = well fitted curve in the direction sought with a large enough effect; inconclusive = small, poorly fitted or top-dose-only effect, or another doubt; inactive = no such curve, though single readings can be large; an effect the other way counts as inactive or inconclusive.

SMILES | CCT modulator | TCR activator | AT treatment | Nrf2 block | A549 tox | Nrf2 ARE act
COCc1nn2cc(-c3ccc(C)cc3)nc2s1 | / | / | / | ? | 0.1% | -1.6%
COc1ccc(C(=O)Nc2cccc(-c3nnc(-c4ccco4)o3)c2)cc1 | 1.3 | -0.7% | -0.3% | ? | ? | -0.8%
Cc1ccc(Cl)cc1NC1=C/C(=N\S(=O)(=O)c2cccs2)c2ccccc2C1=O | -0.2 | -1.1% | / | 16.4µM* | ? | -2.9%
CCOC(=O)c1sc2nc(CC(=O)OC)nc(NCc3ccc(F)cc3)c2c1C | 1.1 | -2.1% | 5.8% | 10.3µM* | ? | 2.5%
CC(=O)c1cn(CC(=O)Nc2c(C)cccc2C)c2ccccc12 | -0.3 | -10.5% | 2.8% | 9.2µM* | -11.1% | -0.7%
COCCN(C(=O)c1ccco1)c1nc(-c2ccccc2)cs1 | -0.6 | / | 11.6% | ? | -0.3% | 10µM*
CCOc1cc(/C=N\NC(=O)c2ccc(NC(=O)C(C)(C)C)cc2)ccc1OC(=O)c1ccc(C)cc1 | -2.3 | 6.5% | 0.3% | 10.3µM* | -7.2% | -1.0%
CCCCOC(=O)c1ccc(NS(=O)(=O)c2c(C)nc3scc(C)n3c2=O)cc1 | / | / | / | 16.4µM* | -8.6% | 5.6%
CCCCOc1ncnc2c1[nH]c1ccc(F)cc12 | -0.7 | -3.1% | 2.4% | 2.06µM* | -16.9% | 3.7%
Cc1ccc(NC(=O)c2c(NC(=O)C(F)(F)F)sc3c2CCCCC3)cc1 | / | / | / | 2.59µM* | ? | -0.5%
O=S(=O)(/N=C(/Sc1ccccc1)c1ccccc1)c1ccc(Cl)cc1 | / | / | / | -13.3% | -2.4% | /
COc1ccc(NC(=O)CN2CCCN(S(=O)(=O)c3ccc(F)cc3)CC2)c(OC)c1 | 1.1 | 6.4% | 1.2% | ? | -4.3% | -1.0%
CCN1CCN(c2nc(Nc3cccc(OC)c3)nc(N)c2[N+](=O)[O-])CC1 | -1.3 | 4.6% | -20.0% | -6.8% | ? | 2.7%
O=C(Nc1nc(-c2ccco2)cs1)c1ccccc1 | 1.6 | 1.9% | 14.1% | / | 4.8% | ?
CCOC(=O)c1sc2nc(C)nc(NCc3cccnc3)c2c1C | -0.2 | 2.4% | 0.7% | -5.4% | -2.3% | -0.4%
CSc1ncc(Cl)c(C(=O)N(Cc2ccc(N(C)C)cc2)Cc2ccco2)n1 | / | / | / | ? | 13.2% | ?
Cc1cc(OC(C)C(=O)N2CCN(c3ccc(F)cc3)CC2)c2c(C)c(C)c(=O)oc2c1 (stereo not given) | 0.2 | -1.3% | 2.9% | 25.9µM* | -17.7% | -0.9%
Cc1ccc(CNC(=O)Cn2ccc3cc(S(=O)(=O)N4CCCCCC4)ccc32)cc1 | 0.0 | -41.0% | -5.7% | 14.6µM* | ? | 0.6%
O=C(c1ccc(N2CCCCC2)c([N+](=O)[O-])c1)N(Cc1ccccc1)c1ccccn1 | -0.5 | -2.2% | 1.6% | 16.4µM* | -8.3% | 3.2%
Cc1ccc(-n2nc3c(=O)n(CC(=O)NC(C)CCc4ccccc4)nc(C)c3c2C)cc1 (stereo not given) | 1.3 | 4.4% | -2.2% | 5.17µM* | -13.0% | 0.5%
CCc1ccc(C(=O)c2cn(Cc3ccc(F)cc3)c3cc(OC)c(OC)cc3c2=O)cc1 | / | / | / | -7.3% | 20.6µM* | -2.6%
Cc1cccc(NC(=O)c2c(NC(=O)C(F)(F)F)sc3c2CCCCC3)c1 | / | / | / | 2.59µM* | ? | -2.5%
COC(=O)c1sc(-c2ccccc2)cc1NC(=O)Nc1ccc(F)cc1 | / | / | / | -28.9% | 0.3% | 0.1%
COc1ccc(CN(Cc2ccccc2)C(=O)c2ccccc2O)cc1 | / | / | / | ? | 4.4% | /
CSc1cc2c(s1)c1cnn(Cc3ccccc3F)c(=O)c1n2C | / | / | / | -16.4% | -3.2% | /
SMILES | CCT modulator | TCR activator | AT treatment | Nrf2 block | A549 tox | Nrf2 ARE act
Cc1nc(Nc2nc3ccccc3o2)nc2c1CCCC2 | / | / | / | ? | -2.5% | /
Cc1ccc(C)c(NC(=S)N2CCN(c3cccc(C(F)(F)F)c3)CC2)c1 | -0.3 | 5.3% | 3.9% | -14.6% | 0.7% | -0.2%
Cc1cc(-c2cccc([N+](=O)[O-])c2)nc2ccccc12 | 1.8 | 5.7%[46.1 µM] | 1.7% | 26.2% | -5.6% | ?
Cc1cccc(NC(=S)NCc2ccco2)n1 | 2.0 | -0.6% | 3.4% | -11.5% | -3.3% | 12.6µM*
O=C(NCCCCc1ccccc1)c1cccc(NC(=O)C2CCC2)c1 | -0.6 | 9.0% | / | 16.4µM* | -0.4% | 0.5%
CNC(=O)NC(=O)C(OC(=O)CCNS(=O)(=O)c1ccccc1)c1ccccc1 (stereo not given) | -2.8 | -3.8% | 6.0% | 3.5% | 10.9% | -0.2%
CC(=O)c1cn(CC(=O)Nc2ccc(C)cc2)c2ccccc12 | 0.4 | 1.4% | 1.3% | ? | -2.9% | 3.7%
CC1(C)CC(NC(=S)NC(=O)c2cc(Br)ccc2Cl)CC(C)(C)N1 | 0.2 | 8.1% | 6.6% | -11.9% | -27.4% | -0.8%
Cc1sc(NC(=O)CN2CCOCC2)nc1-c1ccc2c(c1)CCN2S(=O)(=O)c1ccccc1 | 0.8 | 4.0% | 4.2% | 2.59µM* | -12.7% | 3.5%
CCNc1ccc2noc3c2c1C(=O)c1ccccc1-3 | -1.2 | 4.0%[46.1 µM] | 3.6% | 20.6µM* | ? | 4.6%
O=C(Nc1cccc(F)c1)c1cccnc1NCCc1ccccc1 | -1.1 | -2.1%[46.1 µM] | 5.5% | 23.1µM* | -20.5% | 2.6%
CNc1nc(N/N=C/c2cc([N+](=O)[O-])ccc2F)nc(Nc2ccccc2)n1 | 1.0 | 9.8% | / | 6.9% | 0.1% | 5.0%
CC(C)(C)C(=O)Nc1ccc(N2CCN(c3ccc(C(F)(F)F)cn3)CC2)nc1 | -2.7 | 8.3% | 0.8% | ? | -11.5% | 0.3%
CCn1nc(C(=O)Nc2nc(-c3ccccn3)cs2)c2ccccc2c1=O | -0.4 | / | -0.8% | ? | -7.5% | 4.7%
O=C(C[C@H]1C[C@H](C(=O)N2CCOCC2)[C@@]2(CCC3CCCC3)c3[nH]c4cc(-c5ccco5)ccc4c3CCN2C1=O)NCc1cccc(C(F)(F)F)c1 | -4.5 | 0.3%[46.1 µM] | -2.2%[11.5 µM] | ? | -29.5% | 0.5%
Cc1ccc(S(=O)(=O)Nc2ccc3c(c2)C(=O)N([C@H](C)CO)C[C@H](C)[C@H](CN(C)C(=O)Nc2cccc4ccccc24)OCCCC[C@@H](C)O3)cc1 | -30.9* | / | / | / | / | 5.3%
CCc1sc(-c2cc3ccc(O)cc3oc2=O)nc1-c1ccc(C)cc1 | / | / | / | 2.6% | ? | /
COCCOc1ccc(C(F)(F)F)cc1NC(=O)c1ccc(C)cc1 | -2.0 | -1.1%[46.1 µM] | 0.5% | -1.1% | 0.3% | 11.2µM*
CCOC(=O)c1ccc2c(c1)n(CC)c(C)[n+]2CC | 1.0 | -5.6% | 5.4% | -8.6% | -6.3% | 0.1%
N#Cc1c(C(F)(F)F)cc(-c2ccc(Cl)cc2)[nH]c1=O | -1.2 | -17.9% | 22.6% | 16.4µM* | -25.5% | 0.6%
